Laboratory results as given in publication PMC5540273 (PLoS ONE, 2017).

System: RAF1
Conditions: concentration: 1 μM, replicates: in singlicate; n = 1
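Also: KINOMEscan kinase panel screen.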

SMILES | %Inh
COC(=O)Nc1nc2cc(Oc3ccc(NC(=O)Nc4cc(C(F)(F)F)ccc4F)cn3)ccc2[nH]1.Cl.Cl [GW681170] | 90.3%
Fc1ccc(-c2ncn(C3CCNCC3)c2-c2ccnc(Oc3ccc(-c4ccccc4)cc3)n2)cc1 [SB-245391] | 0%
Cc1ccc(C)c(NC(=O)NC2CCN(c3ccnc(Nc4ccc(F)cc4)n3)C2)c1 (stereo not shown) [GSK1379720] | 14%
CSc1cccc2c(-c3ccncn3)c(-c3ccc(F)cc3)nn12 [GW514786] | 4%
Oc1cc(Nc2ccnc3cc(I)ccc23)ccc1F [GW552771] | 49%
Cc1ccc(S(=O)(=O)Nc2ccc(Nc3nccc(Nc4cccc5[nH]ncc45)n3)cc2)cc1 [GSK581271] | 10%
COc1cccc(-c2ccc3c(NC(=O)C4CC4)n[nH]c3n2)c1 [SB-710903] | 12%
O=C(Nc1cccc(-c2nn3ccccc3c2-c2ccnc(Nc3cccc(C(F)(F)F)c3)n2)c1)c1c(F)cccc1F [GSK292658] | 72%
Cl.Cl.NCC(NCc1ccc(-c2ccnc3[nH]ccc23)s1)c1ccccc1 (stereo not shown) [GSK1321565] | 2%
CCn1c(-c2nonc2N)nc2c(C#CC(C)(C)O)nc(OC[C@H](N)c3ccccc3)cc21 [GSK943949] | 11%
COCCOCCOc1cc2ncc3c4ccc(C#N)cc4[nH]c3c2cc1OC | 0%
Clc1ccc(-c2nn3ncccc3c2-c2ccnc(Nc3ccc4c(c3)OCCO4)n2)cc1 [GW829116] | 16%
COc1cccc(NC(=O)NC2CCN(c3ccnc(Nc4cc(OC)c(OC)c(OC)c4)n3)C2)c1 (stereo not shown) [GSK1379763] | 7%
COc1cccc(C(=O)Nc2cccc(Oc3ccc4nc(NC(=O)C5CC5)cn4n3)c2)c1 | 96.8%
CN(C)Cc1ccc(-c2ccc3c(Nc4ccc(Oc5ccccn5)cc4)ccnc3c2)o1 [GW567148] | 0%
Nc1ncc(-c2cccnc2)c2scc(-c3ccc4c(c3)CCN4C(=O)Cc3ccccc3)c12 [GSK683281] | 11%
COc1ccc(Nc2nccc(NCCNC(=O)c3cc4ccccc4s3)n2)cc1 [GSK1379896] | 9%
O=C(Nc1n[nH]c2nc(-c3ccc(O)cc3)ccc12)C1CC1 [SB-710363] | 13%
O=C(Nc1cccc(-c2nn3ccccc3c2-c2ccnc(Nc3cccc(F)c3)n2)c1)c1c(F)ccc(F)c1Cl [GSK357952] | 79%

SMILES | %Inh
CN1CCN(Cc2cccc(-c3ccc4c(Nc5ccc(Oc6ccccc6)cc5)ccnc4c3)c2)CC1 [GW578342] | 0%
COc1cc(Nc2nccc(N3CCC(NC(=O)Nc4cccc(C(C)=O)c4)C3)n2)cc(OC)c1OC (stereo not shown) [GSK1379753] | 14%
c1ccc(Oc2ccc(Nc3ccnc4cc(-c5ccc(CNCCN6CCOCC6)o5)ccc34)cc2)nc1 [GW567145] | 2%
CC(C)c1nc(-c2cccc(NS(=O)(=O)c3c(F)cccc3F)c2F)c(-c2ccnc(Nc3ccc(N4CCOCC4)nc3)n2)s1 [GSK2008607] | 100%
C[C@@H](Oc1cc(-n2cnc3cc(-c4ccnc(NCCS(C)(=O)=O)c4)ccc32)sc1C(N)=O)c1ccccc1Cl [GSK907232] | 18%
Cn1cc(-c2[nH]c3cc(NC(=O)[C@H](N)C4CCCCC4)cc4c3c2C=NNC4=O)cn1 | 0%
CCS(=O)(=O)c1ccc(OC)c(Nc2nccc(-c3c(-c4cccc(NC(=O)c5c(F)cccc5F)c4)nn4ncccc34)n2)c1 [GSK326180] | 93.2%
Cl.NC(=O)c1cccc(Nc2nccc(Nc3ccc(Oc4c(Cl)cccc4Cl)c(Cl)c3)n2)c1 [GW659009] | 88%
Nc1ncc(-c2ccc3nccc(-c4ccncc4)c3c2)cc1S(=O)(=O)N1CCOCC1 [GSK1627798] | 0%
Cn1cc(-c2ccc3c(c2)CCN3C(=O)Cc2cccc(Cl)c2)c2c(N)ncnc21 [GSK2606590] | 1%
CC(C)(C)c1ccc2nccc(Nc3cccc(O)c3)c2c1 [GW856795] | 0%
CC(=O)Nc1nc2cnc(Nc3cc(NC(=O)c4cccc(C5(C#N)CC5)c4Cl)ccc3C)nc2s1 | 99.2%
COc1cc(Nc2nccc(N3CCC(NC(=O)c4cc5ccccc5s4)C3)n2)cc(OC)c1OC (stereo not shown) [GSK1379760] | 15%
Cc1occc1-c1ncc(OC[C@@H](N)Cc2c[nH]c3ccccc23)cc1-c1ccc2[nH]nc(C)c2c1.O=C(O)C(F)(F)F [GSK682037] | 11%
C[C@@H]1CC[C@@H](C(=O)Nc2ccccc2)CN1c1cc(-c2ccc3c(N)n[nH]c3c2)nc(N)n1 [GSK2286062] | 2%
CCn1c(-c2nonc2N)nc2c(C#CC(C)(C)O)ncc(OCCCCN)c21.O=C(O)C(F)(F)F.O=C(O)C(F)(F)F [GSK507274] | 13%
O=c1[nH]cc(-c2ccc(N3CCOCC3)cc2)c2sc(-c3cn[nH]c3)cc12 [GSK2276055] | 0%
COc1cccc(C2=C(Nc3ccc(Cl)c(C(=O)O)c3)C(=O)NC2=O)c1 [SB-390769] | 14%
